Compound activity as filed in PubChem BioAssay.
Nrf2 activator: Nrf2 pathway activation; AREc32 ARE-luciferase reporter (MCF7-derived line), luminescence, 24 h; Potency, µM (series often up to 46.1 µM), actives largely listed as activators; actives 0.31% (n = 410,000); also: nearly all actives have a fitted effect of over 65% in size
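For detection, Steady-Glo was added and plates sat 30 min at RT; before that, AREc32_Fluc cells grown overnight in OPTI-MEM/5% FBS had been treated with 23 nL compound for 24 hr at 37 deg C.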
ELG1 repair inh: ELG1-dependent DNA repair inhibition | HEK293T ELG1-luciferase reporter, luminescence, 16 h; DNA damage induced by 5-fluorouridine | Potency, µM (highest dose often 46.1 µM), most hits filed as inhibitors | actives 2.3% (n = 330,000); also: nearly all actives have a fitted effect of over 55% in size
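Quantitative HTS, concentration-response format. 2,000 cells/well co-treated with 5-fluorouridine and compound, 16 hr in 5% CO2 at 37 °C; ONE-Glo luminescence read after 30 min.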
A549 tox: kills or reduces viability of A549 cells in Nrf2 counter-screen | AID 504648 | A549 ARE-Fluc cells, CellTiter-Fluor viability, 18-24 h | Potency, µM (highest dose often 46 µM), hits mostly inhibitors | actives 0.16% (n = 390,000)
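A549 ARE_Fluc cells in 5% FBS OPTI-MEM were exposed to compounds in concentration-response for 18-24 h at 37 deg C. Viability was read by CellTiter-Fluor fluorescence (Ex 405/Em 525) after 30 min, before the luciferase read.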
IDH1 R132H inh: human IDH1 R132H inhibition | O75874 | Potency, µM (doses to about 76.6 µM), most hits filed as inhibitors | actives 0.093% (n = 390,000) | IDH1-R132H enzyme, NADPH consumption, diaphorase/resazurin fluorescence; also: nearly all actives have a fitted effect of over 65% in size
Target sequence (O75874 whole entry R132H, stated change not applied): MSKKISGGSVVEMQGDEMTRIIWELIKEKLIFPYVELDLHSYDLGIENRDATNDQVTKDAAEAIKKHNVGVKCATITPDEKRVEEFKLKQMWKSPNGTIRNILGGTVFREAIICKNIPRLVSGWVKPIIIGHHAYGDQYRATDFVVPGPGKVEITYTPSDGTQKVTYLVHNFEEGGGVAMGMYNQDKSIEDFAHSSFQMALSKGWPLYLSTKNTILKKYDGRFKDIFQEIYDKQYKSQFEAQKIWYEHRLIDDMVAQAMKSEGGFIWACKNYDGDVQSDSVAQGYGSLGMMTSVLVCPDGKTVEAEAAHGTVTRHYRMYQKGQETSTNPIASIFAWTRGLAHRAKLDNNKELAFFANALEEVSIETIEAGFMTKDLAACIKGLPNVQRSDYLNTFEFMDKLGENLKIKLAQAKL
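IDH1-R132H (0.5 ug/mL dispensed) in pH 7.5 Tris buffer was preincubated 30 min with compound, then given a substrate mix of 0.016 mM NADPH and 2 mM alpha-KG for 80 min at room temperature; remaining NADPH was read by diaphorase/resazurin fluorescence.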
Nrf2 inh: Nrf2 pathway inhibition. A549 ARE-Fluc reporter, luciferase luminescence, 18-24 h. Potency, µM (series often up to 46 µM), most hits filed as inhibitors. actives 2.1% (n = 360,000); also: nearly all actives have a fitted effect of over 60% in size
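A549 ARE_Fluc cells (5000/well, 5% FBS OPTI-MEM) pre-incubated 2 h, then treated with compounds 18-24 h at 37C/5% CO2 in concentration-response. CellTiter-Fluor viability read first; BugLite luciferase luminescence after 15 min at room temperature gives Nrf2 activity.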
Numbers stand for hits; . = inactive; ? = inconclusive; / = no result given; [ ] = another dose, or the depositor's remark. Rows were chosen to be rich in hits. Some 3.8% of all compounds tested hit in one or more screens of this group. Calls follow the shape of the dose curve; as a rule, active = well fitted curve in the direction sought with a large enough effect; inconclusive = small, poorly fitted or top-dose-only effect, or another doubt; inactive = no such curve, though single readings can be large; an effect the other way counts as inactive or inconclusive.

SMILES	Nrf2 activator	ELG1 repair inh	A549 tox	IDH1 R132H inh	Nrf2 inh
CCCCn1c(Oc2ccc(C(=O)OC)cc2)nc2c1c(=O)n(C)c(=O)n2C	.	21µM	.	.	?
CC(C)(C)c1ccc(C(=O)Nc2ccc(C(=O)NCc3cccnc3)cc2)cc1	.	0.52µM	?	.	?
COc1ccc(NC(=O)c2cccc(N3C(=O)C4C5C=CC(C5)C4C3=O)c2)cc1 (stereo not drawn)	.	.	.	.	.
CCOC(=O)Cc1csc(NC(=O)COc2ccc(N(C)S(=O)(=O)c3ccc(C)cc3)cc2)n1	.	18.4µM	.	.	.
Cc1ccc(O)c(C(=O)c2cnn(C(=O)Cc3csc(C)n3)c2)c1	.	16µM	.	.	.
CN=c1scc(-c2ccc(F)cc2)n1/N=C/c1ccc(O)c(O)c1	.	?	.	.	20.6µM
Cn1nc(CC(=O)NCc2ccc(C(F)(F)F)cc2)c2ccccc2c1=O	.	?	.	.	?
Cc1nc(Nc2ccc(S(=O)(=O)N3CCCCC3C)cc2)c2nnn(Cc3ccccc3)c2n1 (stereo not drawn)	.	7.3µM	.	.	?
Cc1cc2c(s1)c1cnn(Cc3c(F)ccc(F)c3F)c(=O)c1n2C	/	/	.	/	.
CCOc1ccc(NC(=S)NC(=O)/C=C/c2ccc(OC)c(OC)c2)c([N+](=O)[O-])c1	.	?	?	.	20.6µM
Cc1cccc(C)c1NC(=O)CSc1cc(C(=O)c2nccn2C)c2ccccc2n1	.	14.6µM	.	.	.
Cc1cc(C)nc(NC(=O)/C=C/c2ccccc2Cl)n1	8.9µM	?	.	.	/
COC(=O)c1ccc2nc(-c3ccco3)c(Cc3cccc(Cl)c3)n2c1	5.6µM	/	/	/	/
Cc1cc(Br)cn2c(Cc3cccc(F)c3)c(-c3ccc(C#N)cc3)nc12	.	/	/	/	/
CN(CCOc1ccc(Cl)cc1)C(=O)c1ccc(S(=O)(=O)N2CCOCC2)cc1	.	?	.	.	.
C/C(=N\O)C(C)(C)Nc1cccc(Br)c1	.	12µM	.	.	.
CCc1ccccc1N1CC(c2nc3ccccc3n2CCC2CCCCC2)CC1=O (stereo not drawn)	.	/	?	.	?
CC(C)(C)c1ccc(OCCNCc2ccccc2)cc1	.	.	.	.	.
C[C@H](NC(=O)c1ccccc1)C(=O)Nc1nc(-c2ccccn2)cs1	.	7.3µM	.	.	?
NC(=O)c1cc2ccncc2c2ccccc12	.	1.3µM	.	.	?
Cc1ccc(S(=O)(=O)Nc2ccc3nc(C)sc3c2)c(C)c1	.	.	.	.	?
O=C1CN2CCC1C/C2=C\c1ccnc2c(Cl)cccc12 (stereo not drawn)	.	10µM	.	.	?
O=C(Nc1ccc(F)cc1)c1cc(S(=O)(=O)N2CCOCC2)cs1	.	.	.	.	.
Cc1nc(C)n(C(Oc2ccc(Cl)cc2Cl)C(=O)C(C)(C)C)n1 (stereo not drawn)	.	/	.	.	.
CCOc1ccc(C(=O)/C=C/c2ccc(OC)c(OC)c2)cc1	?	.	.	.	?
SMILES	Nrf2 activator	ELG1 repair inh	A549 tox	IDH1 R132H inh	Nrf2 inh
Cn1nnnc1SCCNCc1ccccc1OCc1ccc(Cl)cc1Cl	.	/	.	.	11.6µM
O=S1(=O)C2CC3C=CC2(O3)C(O)C(Cc2ccccc2)N1Cc1cccc(C(F)(F)F)c1 (stereo not drawn)	/	/	.	/	.
COc1ccc(NC(=O)Nc2cc(F)ccc2C)cc1	.	.	.	.	20.6µM
CCOc1cc(N2CCOCC2)c(OCC)cc1NC(=O)c1nc2nc(C)cc(C)n2n1	.	7.94µM	.	.	.
CC(=O)c1ccc(N2CCN(C(=O)c3cc4c(s3)-c3ccccc3OC4)CC2)cc1	.	/	.	.	?
CCOC(=O)[C@@H]1[C@H]2COc3ccc(Br)cc3[C@H]2N2C(=O)N(c3ccc(C)cc3)C(=O)[C@]12C	.	.	.	.	.
C=CCNc1ncnc2c1cnn2-c1ccc(C)cc1C	.	.	.	.	.
CNc1nc(Nc2ccc(C)c(Cl)c2)c2cnn(C)c2n1	.	?	.	29µM	?
Cc1ccc(NC(=O)C2CCCN(S(=O)(=O)c3ccc4c(c3)CCCC(=O)N4)C2)cc1N(C)C (stereo not drawn)	.	/	.	.	16µM
N#CC1=C(N)N2C(=C(C#N)C13CCN(Cc1ccccc1)CC3)Nc1ccccc12	.	?	.	.	/
CCN(CC)S(=O)(=O)c1ccc(N2CCOCC2)c(NC(=O)c2sccc2C)c1	.	18µM	.	.	.
Cc1cc(-c2csc(NC(=O)c3cccc(S(=O)(=O)N(C)C)c3)n2)c(C)n1-c1ccccc1	.	?	.	.	.
CSc1nc(N)n2nc(-c3ccccc3)cc2n1	7.94µM	?	.	.	?
Cc1ccoc1C(=O)Nc1ccc(CC(=O)O)cc1	.	?	.	.	1µM
O=C(Nc1ccc2[nH]c(=O)[nH]c2c1)c1ccc([N+](=O)[O-])o1	13µM	.	.	.	.
COc1ccc(CN(Cc2ccccc2)C(=O)c2ccc(OC)cc2O)cc1	/	/	.	/	.
COC(=O)c1ccccc1NC(=O)CSc1nc2cccnc2n1C	.	.	.	.	.
CC(=O)c1cc2c(s1)c1cnn(Cc3ccccc3F)c(=O)c1n2C	/	/	.	/	.
CC(=O)c1ccccc1OCc1ccc(S(=O)(=O)Cc2ccccc2)cc1	.	?	.	.	21µM
CCc1ccccc1NC(=O)CSc1ncc2c(n1)-c1ccccc1N(Cc1ccc(C)cc1)S2(=O)=O	.	/	.	.	.
O=C(Nc1ccc(N2CCN(C(=O)c3ccco3)CC2)cc1)c1ccc(F)cc1	.	21µM	.	.	.
COc1ccc(CCNc2nc(-c3ccncc3)cs2)cc1OC	.	?	.	.	.
COc1ccc(S(=O)(=O)NC2CCN(C#N)CC2)cc1	/	/	.	/	.
Cc1ccc(C(=O)COc2cc(C)nc3nncn23)cc1	.	.	.	.	.
CCN(CC)C(=O)c1ccc2c(c1)N(Cc1ccc(C(F)(F)F)cc1)C(=O)c1ccccc1S2	.	/	.	.	12µM
CC(=O)C1=C(c2ccc(Br)cc2)C(=O)c2ccccc2C1=O	.	3.66µM	.	.	?
c1ccc(CN2CCN(c3nc(-c4ccccn4)nc4ccccc34)CC2)cc1	.	8.2µM	.	.	.
